D2 ag-1: Beta-Arrestin HTS for Positive Allosteric Modulators of the Human D2 Dopamine Receptor: Agonists | AID 624465, 2012 | hit rate 0.084% among 360,000 | DiscoveRx PathHunter D2 beta-arrestin, luminescence, 90 min; 100% = 57 uM dopamine signal | D(2) dopamine receptor (Homo sapiens), P14416 | activation, % (test concentration not listed); in the data active = activation above about 40%; inconclusive = between about 15% and that limit
Target sequence (P14416 whole entry, looked up): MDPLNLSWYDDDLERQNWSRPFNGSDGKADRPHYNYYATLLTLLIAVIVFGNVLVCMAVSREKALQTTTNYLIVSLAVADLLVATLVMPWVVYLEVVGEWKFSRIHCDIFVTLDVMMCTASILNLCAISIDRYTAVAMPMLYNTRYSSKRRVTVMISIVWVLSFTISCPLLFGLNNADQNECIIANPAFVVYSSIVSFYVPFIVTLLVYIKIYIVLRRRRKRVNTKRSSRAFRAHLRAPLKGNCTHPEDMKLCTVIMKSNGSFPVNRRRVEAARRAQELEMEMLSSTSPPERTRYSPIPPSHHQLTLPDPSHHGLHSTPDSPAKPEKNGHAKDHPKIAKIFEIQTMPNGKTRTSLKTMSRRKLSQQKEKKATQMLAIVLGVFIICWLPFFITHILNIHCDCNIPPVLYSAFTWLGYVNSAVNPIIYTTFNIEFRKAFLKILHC
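Agonist mode: compounds alone added to overnight-plated D2 PathHunter cells for 90 min at 37 C, with 57 uM final dopamine (EC100) defining full response. Beta-arrestin recruitment detected by chemiluminescent reagent, read after 1 h at ambient temperature.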
D2 PAM-1: Beta-Arrestin HTS for Positive Allosteric Modulators of the Human D2 Dopamine Receptor: Potentiators | potentiation, % (concentration not given with the values) | D(2) dopamine receptor (Homo sapiens), P14416 | AID 624464, 2012 | DiscoveRx D2 beta-arrestin cells, luminescence, 90 min; 100% = 57 uM dopamine signal | hit rate 0.23% among 360,000; in the data active = potentiation above about 50%; inconclusive = mostly about 30% to 49%
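D2 cells co-treated with compound plus 50 nM dopamine (EC20) for 90 min at 37 deg C to detect potentiation. Beta-arrestin recruitment was read as enzyme-fragment luminescence after 1 h at ambient temperature. Full response was set by 57 uM dopamine.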
D2 PAM-2: HTS Assay for Positive Allosteric Modulators of the Human D2 Dopamine Receptor: Primary Screen for Potentiators. AID 485347, 2010. HEK293 T-REx D2, calcium flux, EC20 dopamine potentiation. potentiation, % at 10 µM. hit rate 0.34% among 340,000;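 active = potentiation over 3 SD above the plate norm, cut at about 30% in these data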; note: 0% is about no effect
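Using a no-wash calcium dye in inducible, force-coupled HEK293 Trex cells expressing D2, we tracked fluorescence each second for 180 s after compound, then for 180 s after EC20 dopamine to detect augmented signalling.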
D2 ag-2: HTS Assay for Allosteric Agonists of the Human D2 Dopamine Receptor: Primary Screen for Agonists. D(2) dopamine receptor (Homo sapiens), P14416. HEK293 T-REx D2 cells, calcium flux agonist mode. activation, % at 2 µM. hit rate 0.53% among 340,000. AID 485358, 2010;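 active = activation over 3 SD above normal in the single-dose calcium agonist read, cut at about 30% in these data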; note: 0% is about no effect
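Tetracycline-induced HEK293 Trex cells with D2 receptor force-coupled to calcium signaling, plated overnight at 30 C and loaded with no-wash calcium dye. Calcium flux read kinetically for 180 s after compound addition; responses flag agonists.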
D2 antagonist: HTS Assay for Allosteric Antagonists of the Human D2 Dopamine Receptor: Primary Screen for Antagonists. D(2) dopamine receptor (Homo sapiens), P14416. HEK293 TREx D2 cells, calcium flux, dopamine EC80. inhibition, % at 10 µM. hit rate 2% among 340,000. AID 485344, 2010; in the data active = inhibition above about 30%; inactive = below that, where a call was filed; note: 0% is about no effect
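Compounds are added to dye-loaded, induced HEK293 T-REx cells coupled to calcium release via D2; after a 3 min kinetic read an EC80 dopamine stimulus is given and fluorescence is recorded for 3 more min.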
* = called active by the depositor; ? = inconclusive; nt = no result given. This is a sample that favours compounds with a hit; in the whole collection about 2.4% have one here.

SMILES	D2 ag-1	D2 PAM-1	D2 PAM-2	D2 ag-2	D2 antagonist
CCOc1cc(C(=O)Nc2ccc3c(c2)OCO3)ccc1OCCOc1ccccc1Cl	3.4	-9.0	-0.2	1.3	31.8*
N#CCCN1CCN(Cc2cc(-c3ccccc3)ccc2O)CC1	-1.2	-10.0	-30.2	0.5	65.1*
COC(=O)C(Cc1ccccc1)NC(=O)CCC(=O)NC(C)CCc1ccccc1 (stereo not drawn)	-1.5	-2.4	-5.7	0.3	-0.2
Cc1ccc(C(=O)N/C(N)=N/c2nc3ccccc3o2)cc1	-1.8	0.5	8.3	0.3	53.0*
N/C(Cc1ccc([N+](=O)[O-])cc1)=N\OC(=O)c1ccco1	52.7*	21.0	nt	nt	nt
O=C1NC(c2cccs2)Nc2ccccc21 (stereo not drawn)	-3.5	-23.2	7.4	-2.4	0.9
CCN(C1CCCCC1)S(=O)(=O)c1ccc(S(=O)(=O)NCCc2ccncc2)cc1	0.3	-6.2	0.5	-1.8	32.2*
O=C(NC1CCN(Cc2ccccc2)CC1)C(NS(=O)(=O)c1cccc2nsnc12)c1ccccc1 (stereo not drawn)	-0.4	-10.9	-18.3	-0.8	34.5*
Cc1ccnc(NC(=O)CCCc2c[nH]c3ccccc23)c1	-1.3	5.4	7.1	-0.8	-4.3
O=C(Nc1nnc(-c2ccccc2)o1)c1nc2ccccc2s1	-12.3	-18.1	-11.3	43.9*	8.3
Cc1nc2c(-c3ccccc3)c(C)nn2c(C)c1CCC(=O)Nc1ccccc1F	nt	nt	-8.4	-0.1	nt
O=C(NC1CC1)C1CCN(C2CCN(C(=O)Cc3ccc(F)cc3)CC2)CC1	0.5	-2.3	12.8	2.0	34.4*
Cc1ccc(NC(=O)C2C3C=CC4(O3)C2C(=O)N(CCCN2CCOCC2)C4C(=O)NC2CCCCC2)cc1Cl (stereo not drawn)	4.7	-8.3	2.2	1.3	31.1*
COCc1c(C(=O)NC2CCCCCC2)oc2ccccc12	?	10.4	-26.6	31.2*	10.3
O=C(NCc1ccncc1)C1Cc2c(-c3ccccc3Oc3ccccc3)ccnc2O1 (stereo not drawn)	?	-17.0	nt	nt	nt
CC1=C/C(=N\OS(=O)(=O)c2ccccc2)C(C(C)C)=CC1=O	49.0*	114.3*	0.6	0.4	5.6
Cc1ccc(S(=O)(=O)CCC(=O)OCc2nc(N)nc(Nc3ccccc3C)n2)cc1	-2.3	?	21.3	0.2	-2.3
O=C(CN1CCCC1)Nc1ccc(Br)cc1	-1.6	-2.6	6.6	1.0	-22.2
c1ccc(-c2ccccc2OCCOCCN2CCNCC2)cc1	-2.4	-14.1	-24.7	1.4	-30.1
CC(=O)N1CCc2cc(Br)cc(S(=O)(=O)CCC(=O)NCc3ccc(F)cc3)c21	nt	nt	1.2	-0.1	nt
O=C(Cc1cccs1)NCc1ccncc1	-4.9	1.3	2.6	-0.6	58.0*
CCOC(=O)c1ccc(NC(=O)c2c(NCc3cccs3)sc3c2CCCCC3)cc1	nt	nt	11.7	-0.2	nt
O=C(c1cccc(Br)c1)N1CCN(C(=O)c2cccc(Br)c2)CC1	0.4	-6.2	35.2*	0.1	4.8
CCOc1cc(C2c3c(-c4ccccc4O)n[nH]c3C(=O)N2CCc2ccccc2)ccc1O (stereo not drawn)	nt	nt	nt	0.6	nt
Cc1nnc(NC(=O)NC(C)N2C(=O)C3C4C=CC(C4)C3C2=O)s1 (stereo not drawn)	1.2	-2.4	-1.7	0.6	4.8
SMILES	D2 ag-1	D2 PAM-1	D2 PAM-2	D2 ag-2	D2 antagonist
CC(=O)N1c2c(cc(Br)cc2S(=O)(=O)NCc2ccccc2)CC1C (stereo not drawn)	3.6	-8.5	nt	-3.1	-0.4
COc1ccc(-n2c(CN3CCN(c4ccccn4)CC3)nc3ccc([N+](=O)[O-])cc3c2=O)c(OC)c1	-0.1	-7.6	-6.4	35.9*	6.3
CCCOc1ccc(-c2c(C(=O)N/N=C/c3ccc(C)o3)nnn2-c2nonc2N)cc1	-1.2	-5.7	89.9*	0.0	-0.7
Cc1oc2c(c1C(=O)c1ccccc1)C(=O)C(=O)c1ccccc1-2	?	11.6	0.3	2.7	-27.4
Cc1cccc(C(=O)NC(=S)NNC(=O)c2ccccc2Cl)c1	1.3	-11.7	6.0	31.2*	25.2
CCC(=O)N1CCc2cc(Br)cc(S(=O)(=O)CCC(=O)NCc3ccc(F)cc3)c21	nt	nt	-1.8	nt	nt
NC1=C(Cl)C(=O)c2ccc(S(N)(=O)=O)cc2C1=O	5.9	58.5*	nt	nt	nt
COC1=C/C(=C/c2c(O)c(C#N)c3ccccn23)C=CC1=O	-1.5	-7.5	-3.3	2.4	33.1*
Cc1ccc(NC(=O)c2noc(C(C)C)c2[N+](=O)[O-])cc1	8.6	-10.7	-29.1	-1.0	50.8*
CC(C)COP(=O)(OCC(C)C)C(O)c1ccc(F)cc1 (stereo not drawn)	-2.8	-7.0	1.3	0.9	-7.8
CCOC(=O)c1c(C)cccc1OCC(N)=O	-0.2	-17.7	64.2*	-0.7	-2.5
O=C1CC(N2CCC(C(=O)N3CCCCC3)CC2)C(=O)N1 (stereo not drawn)	-2.4	-8.4	nt	2.2	37.9*
COc1ccc(N2CCN(C(CNC(=O)C(=O)NCCCN(C)C)c3cccnc3)CC2)cc1 (stereo not drawn)	nt	nt	-4.8	0.7	nt
COC(=O)c1cc(NC(=O)CC2SCCNC2=O)cc(C(=O)OC)c1 (stereo not drawn)	4.0	-0.8	3.4	0.5	34.9*
CCOC(=O)C1CCN(C(=O)CN(c2ccc3c(c2)OCO3)S(C)(=O)=O)CC1	-2.3	-16.3	1.3	0.7	45.3*
O=C(/C=C/c1ccco1)Nc1cc(Cl)ccc1C(=O)O	-0.1	-17.9	8.5	-1.5	34.4*
O=S(=O)(c1cc(Cl)cc(Cl)c1)N1CCCC1c1nc2ccccc2s1 (stereo not drawn)	-1.0	-0.8	43.3*	0.7	-0.3
COc1ccc(C(=O)c2cn(Cc3ccccc3)c3ccccc3c2=O)cc1OC	nt	nt	8.4	-0.5	nt
Cc1c(Cc2ccccc2)sc(/N=C/c2c(O)ccc3ccccc23)c1C(N)=O	-1.9	57.3*	-8.5	1.3	-7.4
CC(=O)Nc1ccc(S(=O)(=O)N2CCCN(S(=O)(=O)c3ccc(NC(C)=O)cc3)CC2)cc1	-0.1	6.9	4.9	0.1	3.1
